Most compounds without a hit are left out; they make up all but 3% or so of the library.
TrxR1 inh = qHTS Assay for Inhibitors of Mammalian Selenoprotein Thioredoxin Reductase 1 (TrxR1): qHTS; recombinant rTrxR1, NADPH fluorescence consumption, selenite substrate; hit rate 1% among 390,000; Potency, µM (titrated, usually from 114 µM), for the others: at the top dose activity change, negative = inhibition, usual class: inhibitors; also: % is scaled to controls: 0 for no effect and ±100 for the full control effect; nearly all actives have a fitted effect of over 65% in size
Target sequence (O89049 whole entry, looked up): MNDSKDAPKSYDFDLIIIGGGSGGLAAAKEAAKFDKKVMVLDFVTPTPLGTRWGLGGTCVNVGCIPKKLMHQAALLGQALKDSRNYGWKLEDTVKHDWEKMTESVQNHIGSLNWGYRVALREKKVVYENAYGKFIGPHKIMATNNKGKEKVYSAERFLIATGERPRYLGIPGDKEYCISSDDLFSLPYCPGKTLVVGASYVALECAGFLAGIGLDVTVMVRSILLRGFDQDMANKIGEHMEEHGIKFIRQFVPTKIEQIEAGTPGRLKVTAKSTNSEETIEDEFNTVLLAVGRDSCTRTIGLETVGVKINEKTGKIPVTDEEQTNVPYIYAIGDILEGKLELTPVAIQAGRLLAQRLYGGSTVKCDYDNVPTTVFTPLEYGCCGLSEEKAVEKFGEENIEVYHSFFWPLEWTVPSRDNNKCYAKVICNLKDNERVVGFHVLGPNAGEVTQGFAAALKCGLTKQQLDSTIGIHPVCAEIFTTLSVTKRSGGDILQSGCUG
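Rat TrxR1 (90 nM in the dispensed reagent) was pre-reduced with 400 uM NADPH for 5 min at room temperature, then incubated with compound for 15 min. After 400 uM selenite was added, NADPH fluorescence (Ex 340/Em 450 nm) was followed for 8 min.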
A549 viability = Nrf2 qHTS screen for inhibitors: counterscreen for cytotoxicity | A549 ARE-Fluc cells, CellTiter-Fluor viability, 18-24 h | Potency, µM (titrated, usually from 46 µM), without a hit: at the top dose activity change, negative = cytotoxicity, usual class: inhibitors | hit rate 0.16% among 390,000 | AID 504648, 2011; also: % is scaled to controls: 0 for no effect and ±100 for the full control effect
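A549 ARE-Fluc cells in 5% FBS OPTI-MEM, 5000 cells/well, rested 2 h then exposed to compounds in concentration-response for 18-24 h at 37 °C. Viability by CellTiter-Fluor fluorescence (Ex 405/Em 525) after 30 min; luciferase luminescence (BugLite, 15 min, RT) read afterwards.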
GALK inhibitor = qHTS Assay for Inhibitors of Human Galactokinase (GALK); Purified GALK, Kinase-Glo residual ATP luminescence; Potency, µM (highest dose often 57.5 µM), for inactives: at the top dose activity change, negative = inhibition, actives largely listed as inhibitors; hit rate 0.007% among 270,000; also: % is scaled to controls: 0 for no effect and ±100 for the full control effect
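Human GALK (5 nM) with 35 uM ATP and 100 uM galactose in 20 mM HEPES pH 8.0, 5 mM MgCl2, 60 mM NaCl, 1 mM DTT, 0.01% BSA. After 1 h at room temperature, leftover ATP was read by Kinase-Glo Plus luminescence.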
TrxR1 substrate = qHTS Assay for Substrates of Mammalian Selenoprotein Thioredoxin Reductase 1 (TrxR1): qHTS. Thioredoxin reductase 1, cytoplasmic (Rattus norvegicus), O89049. purified TrxR1 substrate turnover, NADPH consumption readout. Potency, µM (titrated, usually from 114 µM), inactives show at the highest dose activity change, negative = substrate turnover. hit rate 0.01% among 390,000; also: % is scaled to controls: 0 for no effect and ±100 for the full control effect; nearly all actives have a fitted effect of over 50% in size
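Rat TrxR1, dispensed at 90 nM, was prereduced with 400 uM NADPH (final) for 5 min at ~22 deg C, then incubated with compound 15 min before 400 uM selenite. A first-read NADPH fluorescence drop versus no-compound background flagged substrates.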
Nrf2 block = Nrf2 qHTS screen for inhibitors. A549 ARE-Fluc reporter, luciferase luminescence, 18-24 h. Potency, µM (series often up to 46 µM), for inactives: top-dose activity change, negative = inhibition, actives largely listed as inhibitors. hit rate 2.1% among 360,000. AID 504444, 2011; also: % is scaled to controls: 0 for no effect and ±100 for the full control effect; nearly all actives have a fitted effect of over 60% in size
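Reporter: ARE-Fluc in A549. Exposure: 18-24 h, 37 °C, 5% CO2, 5% FBS OPTI-MEM. Readouts: fluorescent cytotoxicity (CellTiter-Fluor), then luminescent Nrf2 signal after BugLite.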
Nrf2 activator = qHTS of Nrf2 Activators | AREc32 ARE-luciferase reporter (MCF7-derived line), luminescence, 24 h | AID 624171, 2012 | hit rate 0.31% among 410,000 | Potency, µM (series often up to 46.1 µM), without a hit: at the top dose activation, usual class: activators; also: % of control where 0% means no effect; nearly all actives have a fitted effect of over 65% in size
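Steps: seed AREc32_Fluc cells (1000/well, 5% FBS OPTI-MEM); incubate overnight at 37 deg C; add 23 nL compound; incubate 24 hr; add Steady-Glo; hold 30 min RT; read luminescence.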
An asterisk follows results filed as active; ? = inconclusive; · = no result shown; [ ] = remark or other dose. Calls follow the shape of the dose curve; as a rule, active = well fitted curve in the direction sought with a large enough effect; inconclusive = small, poorly fitted or top-dose-only effect, or another doubt; inactive = no such curve, though single readings can be large; an effect the other way counts as inactive or inconclusive. Potency is read from the fitted curve at half-maximal effect.

SMILES	TrxR1 inh	A549 viability	GALK inhibitor	TrxR1 substrate	Nrf2 block	Nrf2 activator
CN1CCN(C(=O)CCN2C(=O)/C(=C/c3ccccc3Cl)SC2=S)CC1	-15%[57.1 µM]	21µM*	-1%	-6%[57.1 µM]	?	?
CCOc1cc(S(=O)(=O)n2ccnc2C(C)C)ccc1Cl	17%[57.1 µM]	5%	·	1%[57.1 µM]	·	0%
C=CC[n+]1c(-c2ccc(Cl)cc2Cl)csc1Nc1ccc(NC(C)=O)cc1	-1%[57.1 µM]	-15%	-2%	-5%[57.1 µM]	12µM*	-2%
CCN1CCN(c2ncc(C(=O)Nc3ccccc3C(=O)OC)c3ccccc23)CC1	-14%	18µM*	-1%	-9%	4%	0%
CCOc1ccc(N2C(=O)C(Cl)=C(Nc3ccccc3O)C2=O)cc1	?	1%	-1%	4%[57.1 µM]	10%	13µM*
CN1CCc2cccc3c2[C@@H]1Cc1ccc(O)c(O)c1-3	14µM*	1%	6%	11%	2%	10%
COc1cc(-c2cc(N)n(S(=O)(=O)c3ccc(F)cc3)n2)cc(OC)c1OC	12%	1%	0%	-4%	?	13%
COC(=O)CCn1nnc(-c2cccs2)n1	12%	-4%	0%	-1%	4%	2%
O=C(O)CSCC(=O)N1CCN(c2ccnc3cc(Cl)ccc23)CC1	5%	-9%	2%	1%	-7%	-1%
CCc1cccc(NC(=O)c2c(C)oc3ncnc(N4CCCCC4)c23)c1	9%	-5%	·	-6%	?	7%
CCN(CC)c1ccccc1/C=C/[n+]1ccc(CCCCI)c2ccccc21	?	·	·	-1%	·	·
Cc1ccccc1S(=O)(=O)Cc1ccc(C(=O)NC2CC2)o1	6%	?	-2%	-1%	21µM*	0%
CCCCOc1ccc(C(O)(CCN2CCOCC2)c2ccccc2)cc1 (stereo not given)	40µM*	0%	-1%	-5%	-7%	4%
Cc1ccsc1-c1nc(CSCC(=O)N2CCN(c3ccccc3)CC2)c(C)o1	-44%	3%	1%	14%[57.1 µM]	?	3%
CCN(CC)/[N+]([O-])=N/Oc1ccc([N+](=O)[O-])cc1[N+](=O)[O-]	14µM*	·	·	-11%	·	·
O=C(Nc1ccc2nc(SCC(=O)N3CCOCC3)sc2c1)c1cccc(Cl)c1	34%	?	·	6%	23µM*	0%
O=C(CCC(=O)N1CCN(c2ccccc2F)CC1)c1ccc(F)cc1	16%	-3%	1%	1%	1%	0%
COc1ccc(C2NN=C(c3c[nH]c4ccccc34)C2O)cc1 (stereo not given)	15%[2.29 µM]	-2%	0%	4%[57.1 µM]	-8%	17%
COc1ccccc1-c1nc(-c2ccncc2)no1	4%	-3%	-2%	2%	?	4%
COCC(C)OC(=O)/C(C#N)=C\c1coc2ccc(C)cc2c1=O (stereo not given)	28µM*	-4%	-4%	7%	-9%	2%
O=C1CCC2=C1C(c1ccccc1Cl)N=C(Nc1nc3ccccc3o1)N2 (stereo not given)	·	2%	·	·	18%	·
O=C(Nc1cc([N+](=O)[O-])ccc1O)c1ccc2c(c1)C(=O)N(Cc1ccco1)C2=O	79µM*	-15%	3%	-14%	19%	3%
Nc1c(N(CCO)C(=O)/C=C/c2ccco2)c(=O)[nH]c(=O)n1Cc1ccccc1	20µM*	-2%	2%	-6%	0%	3%
Cc1ccc(N2C(=O)[C@@H]3C(c4cccnc4)=NO[C@@H]3C2=O)cc1	45µM*	-4%	-2%	4%	-7%	0%
COC(=O)CCC/C=C1/SCC(NC(=O)c2ccccc2)C1O (stereo not given)	50µM*	-6%	-1%	-19%	8%	0%
SMILES	TrxR1 inh	A549 viability	GALK inhibitor	TrxR1 substrate	Nrf2 block	Nrf2 activator
COc1ccc(C(=O)Nc2ccc(-c3nc4ccccc4s3)c(Cl)c2)cc1Cl	6%	1%	·	15%	18%	0%
O=C(C1CCCCC1)N1CCN=C1SCc1cccnc1	17%	0%	2%	0%	?	0%
COc1ccccc1NC(=O)CSCC(=O)N1c2ccccc2CCc2ccccc21	16%	?	-3%	-6%	18µM*	2%
Cc1ccc(/C=C(\C#N)C(=O)Nc2ccccn2)o1	5%[57.1 µM]	-7%	8%	3%[57.1 µM]	?	14µM*
Cc1ccc(NC(=O)C(C)c2ccc(-c3ccccc3)c(F)c2)cc1 (stereo not given)	-3%	?	1%	-2%	15µM*	0%
O=C(Nc1scc(-c2ccc(F)cc2)c1C(=O)O)c1ccco1	-1%[57.1 µM]	-17%	-1%	-26%[57.1 µM]	-24%	0%
Cc1oc(-c2ccc(Cl)cc2)nc1CSCC(=O)NCc1ccccc1Cl	4%[57.1 µM]	-3%	·	-7%[57.1 µM]	·	0%
O=C(CCN1CCN(c2ccccc2F)CC1)c1ccc(Br)cc1	0.28µM*	0%	0%	10%	29%	?
CN(C)CCNC(=O)c1cccc2ccc(-c3ccc(-c4ccccc4)cc3)nc12	4%[11.4 µM]	?	·	50%[57.1 µM]	-16%	4.5µM*
Cc1ccc(/C=C/S(=O)(=O)NCC(=O)OCC(=O)Nc2c(F)cccc2F)cc1	32µM*	-5%	·	-3%	-6%	16%
Cc1cccc2sc(NNC(=O)c3ccc(S(=O)(=O)N4CCCC(C)C4)cc3)nc12 (stereo not given)	14%[57.1 µM]	-21%	·	-3%[57.1 µM]	?	0%
COc1cccc2c1C(=O)c1c(O)c3c(c(O)c1C2=O)C[C@@](O)(C(=O)CO)C[C@@H]3OC1CC(N)C(O)C(C)O1 (stereo not given in full)	1%[11.4 µM]	8.2µM*	·	9%[57.1 µM]	5.8µM*	-2%
CCOC(=O)C(C)CC(C)C(=O)N1CCOCCOCCN(C(=O)C(C)CC(C)C(=O)OCC)CCOCC1 (stereo not given)	9%	2%	1%	7%	-20%	0%
Cc1ccccc1NC(=O)c1sc2nc3c(cc2c1N)CCCC3	23%	-4%	·	19%	?	4%
CC12C=CC(=O)C=C1C(F)CC1C3CCC(O)(C(=O)CO)C3(C)CC(O)C12F (stereo not given)	-11%	-3%	·	-12%	0.0052µM*	-1%
CCN1CCOC(=O)C1CC(=O)Nc1cc(Cl)ccc1C (stereo not given)	11µM*	-3%	·	4%	2%	7%
CCC(=O)N1CCN(c2ccc(NC(=O)c3ccc([N+](=O)[O-])o3)cc2Cl)CC1	-4%	-9%	1%	-7%	?	?
CCCCC1(O)CC(C(F)(F)F)=NN1C(=O)COc1ccccc1 (stereo not given)	14%	?	-1%	2%	16µM*	0%
